The nature of test [1]: qHTS assay to identify small molecule antagonists of the thyroid receptor (TR) signaling pathway - cell viability counter screen (AID 743064). Note: nearly all actives have a fitted effect of over 50% in size. Note: potency is the fitted concentration of half-maximal effect. Summed up:
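Counter screen for cytotoxicity: compound plus T3 (1 nM final) on GH3.TRE-Luc cells, 23.5 h at 37 °C, then fluorescence viability readout with CellTiter-Fluor.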

Test [2] in a line: qHTS assay to identify small molecule antagonists of the thyroid receptor (TR) signaling pathway (AID 743065). Note: nearly all actives have a fitted effect of over 55% in size. Note: potency is the fitted concentration of half-maximal effect. Put shortly:
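GH3.TRE-Luc rat pituitary cells carrying two TR response elements driving luciferase were plated for 4 h, given compound plus 1 nM T3 (final), and incubated 23.5 h at 37 C. ONE-Glo luminescence measured reporter inhibition; CellTiter-Fluor fluorescence tracked cytotoxicity.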
In general terms: In qHTS, concentration-response curves come from the screen itself.

In test [3] the test system is thyroid hormone receptor (rat, GH3 cells). Briefly: qHTS assay to identify small molecule agonists of the thyroid receptor (TR) signaling pathway (AID 743066; calls by dose curve).
Test [4] deals with Estrogen receptor (Homo sapiens) (UniProt P03372). Briefly: qHTS assay to identify small molecule antagonists of the estrogen receptor alpha (ER-alpha) signaling pathway (AID 743069; active = well fitted curve in the direction sought with a large enough effect in the signal ratio in the repeat runs, not every such curve was filed as active; inconclusive = weak or mixed curves, or effect the other way; inactive = no such curve, though single readings can be large or run the other way; the % refers to the signal ratio). Summed up: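 Estradiol-stimulated ER-alpha-UAS-bla HEK293 cells, 18 hr compound exposure at 37C. LiveBLAzer B/G substrate, 2 hr RT, fluorescence read.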
A short description of test [5]: qHTS assay to identify small molecule antagonists of the estrogen receptor alpha (ER-alpha) signaling pathway - cell viability counter screen (AID 743074; calls by dose curve;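 note: HEK293 cells carrying ER-alpha-UAS-bla reporter stimulated with 17beta-estradiol; nearly all actives have a fitted effect of over 45% in size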).
Test [6] has as its target Estrogen receptor (Homo sapiens) (UniProt P03372). Briefly: qHTS assay to identify small molecule agonists of the estrogen receptor alpha (ER-alpha) signaling pathway (AID 743075; calls by dose curve;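 note: HEK293 GripTite cells with ER-alpha and UAS-driven beta-lactamase reporter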; note: potency is the fitted concentration of half-maximal effect).
Test [7] shares this target. Briefly: qHTS assay to identify small molecule agonists of the estrogen receptor alpha (ER-alpha) signaling pathway using the BG1 cell line (AID 743079). Note: nearly all actives have a fitted effect of over 20% in size. Note: potency is the fitted concentration of half-maximal effect. The note with it: BG1Luc4E2 cells, ERE-luciferase agonist, 22 h; activation: at 70.3 µM (top of the series) unless noted.
Test [8] in a line: qHTS assay to identify small molecule antagonists of the estrogen receptor alpha (ER-alpha) signaling pathway using the BG1 cell line (AID 743080; calls by dose curve;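 note: BG1 cells stimulated with 17beta-estradiol alongside compound; nearly all actives have a fitted effect of over 25% in size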). Summed up:
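Luminescence from a 4×ERE-luciferase reporter in BG1-Luc-4E2 cells served as read-out. Cells, pre-cultured 5 days in stripped-serum phenol-red-free medium, were exposed to compound with 17beta-estradiol co-stimulation for 21.5 h at 37 C.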

Test [9] in a line: qHTS assay to identify small molecule antagonists of the estrogen receptor alpha (ER-alpha) signaling pathway using the BG1 cell line - cell viability counter screen (AID 743081).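 Note: compound given together with 17beta-estradiol as the ER stimulus; nearly all actives have a fitted effect of over 45% in size.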
The target of test [10] is Aromatase (Homo sapiens) (UniProt P11511). Briefly: qHTS assay to identify aromatase inhibitors (AID 743083). Note: nearly all actives have a fitted effect of over 55% in size.
Test [11] in a line: qHTS assay to identify aromatase inhibitors - cell viability counter screen (AID 743084).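 Note: cells stimulated with testosterone during compound exposure; nearly all actives have a fitted effect of over 55% in size.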
Test [12] concerns the target Aryl hydrocarbon receptor (Homo sapiens) (UniProt P35869). Briefly: qHTS assay to identify small molecule that activate the aryl hydrocarbon receptor (AhR) signaling pathway (AID 743085).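 Note: HG2L7.5c1 human HepG2 liver cells with stably integrated DRE-driven firefly reporter; nearly all actives have a fitted effect of over 15% in size.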 Summed up:
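Measured in HG2L7.5c1 cells: CellTiter-Fluor signal (30 min incubation, 37C) for viability, then luciferase luminescence (30 min, room temperature). Compound contact time was 24 h at 37C, following a 5 h pre-incubation.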

A short description of test [13]: qHTS assay to identify small molecule that activate the aryl hydrocarbon receptor (AhR) signaling pathway - cell viability counter screen (AID 743086).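 Note: HepG2 liver cells carrying the AhR DRE luciferase reporter; nearly all actives have a fitted effect of over 45% in size.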 Summed up:
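HepG2-AhR-luc (HG2L7.5c1) cells, 4000/well, were preincubated 5 h at 37C, exposed to compound in qHTS format for 24 hr at 37C, then given CellTiter-Fluor for 30 min; viability was read as fluorescence in the reporter wells.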

Test [14] deals with Peroxisome proliferator-activated receptor gamma (Homo sapiens) (UniProt P37231). Briefly: qHTS assay to identify small molecule agonists of the peroxisome proliferator-activated receptor gamma (PPARg) signaling pathway (AID 743094; active = well fitted activation curve with a large enough effect in the signal ratio in the repeat runs, not every such curve was filed as active; inconclusive = weak or mixed curves, or effect the other way; inactive = no such curve, though single readings can be large or run the other way; the % refers to the signal ratio). Put shortly: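 Quantitative HTS agonist mode: stable HEK293H line with UAS-beta-lactamase reporter under PPARg control, 17 h compound exposure at 37C, fluorescence after 1 h FRET substrate loading at room temperature.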

Test [15] has the same target. Briefly: qHTS assay to identify small molecule antagonists of the peroxisome proliferator-activated receptor gamma (PPARg) signaling pathway (AID 743191; calls by dose curve; note: nearly all actives have a fitted effect of over 30% in size). Put shortly:
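GeneBLAzer PPARg UAS-bla HEK293H cells carrying a UAS-driven beta-lactamase reporter were plated at 3000 cells/well, preincubated 5 h at 37C, then given compound for 17 h at 37C; LiveBLAzer B/G FRET substrate was read after 1 h at room temperature.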

A short description of test [16]: qHTS assay to identify small molecule antagonists of the peroxisome proliferator-activated receptor gamma (PPARg) signaling pathway - cell viability counter screen (AID 743194). Note: nearly all actives have a fitted effect of over 55% in size. The note with it: Potency: co-treated with 50 nM rosiglitazone unless noted. Put shortly:
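PPARg-UAS-bla HEK293H cells were plated, rested 5 h at 37 C, then treated with compounds plus rosiglitazone (50 nM final) for 17 h at 37 C; viability was then read by CellTiter-Glo luminescence after 30 min at room temperature.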

A short description of test [17]: qHTS assay for small molecule agonists of the antioxidant response element (ARE) signaling pathway (AID 743202; active = well fitted activation curve with a large enough effect in the signal ratio in the repeat runs, not every such curve was filed as active; inconclusive = weak or mixed curves, or effect the other way; inactive = no such curve, though single readings can be large or run the other way; the % refers to the signal ratio). Put shortly:
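Compounds delivered in DMSO to ARE-bla HepG2 cells (2,000 cells/well, pre-incubated 5 h) and left 16 h at 37 C. LiveBLAzer B/G FRET substrate then added for 2 h at RT before fluorescence reading.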

Test [18] is described as follows: qHTS assay for small molecule agonists of the antioxidant response element (ARE) signaling pathway - cell viability counter screen (AID 743203; calls by dose curve; note: nearly all actives have a fitted effect of over 55% in size). Put shortly: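 Seeded at 2,000 cells/well, ARE-bla HepG2 cells were incubated 5 hrs before compound addition. After 16 hrs of treatment at 37C with 5% CO2, CellTiter-Glo reagent was added and luminescence read 30 min later.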

A short description of test [19]: qHTS assay for small molecule activators of the heat shock response signaling pathway - cell viability counter screen (AID 743209). Note: nearly all actives have a fitted effect of over 50% in size. Put shortly: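 First, HSE-bla HeLa cells were seeded at 1500 cells/well and kept overnight at 37 C. Next, compounds were pinned in and incubated 5 h. After the FRET substrate step, CellTiter-Glo was added and luminescence read 30 min later.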

The nature of test [20]: qHTS assay for small molecule activators of the heat shock response signaling pathway (AID 743210; active = well fitted activation curve with a large enough effect in the signal ratio in the repeat runs, with a control signal flat, not every such curve was filed as active; inconclusive = weak or mixed curves; the % refers to the signal ratio;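 note: HeLa cells with beta-lactamase reporter driven by heat shock elements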). Summed up: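 Reporter gene assay: HeLa cells stably bearing an HSE-bla construct, compound treatment 5 h at 37 C, LiveBLAzer substrate 2.5 h at RT, fluorescence intensity.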

These results are taken from PubChem BioAssay (Tox21).

Each structure is given as a SMILES string. Several values for one entry are separate records, joined by “and”; a condition that tells them apart may be missing. Equal entries are not always repeated. More than one record can exist for a structure, and the calls need not agree. Activity calls are given as the source filed them. Unless noted, calls come from the whole dose curve; as a rule, active = well fitted curve in the direction sought with a large enough effect in the repeat runs; inconclusive = weak or mixed curves; inactive = no such curve, though single readings can be large; an effect the other way counts as inactive or inconclusive.

Chain of Aromatase (Homo sapiens) (P11511 whole entry, looked up): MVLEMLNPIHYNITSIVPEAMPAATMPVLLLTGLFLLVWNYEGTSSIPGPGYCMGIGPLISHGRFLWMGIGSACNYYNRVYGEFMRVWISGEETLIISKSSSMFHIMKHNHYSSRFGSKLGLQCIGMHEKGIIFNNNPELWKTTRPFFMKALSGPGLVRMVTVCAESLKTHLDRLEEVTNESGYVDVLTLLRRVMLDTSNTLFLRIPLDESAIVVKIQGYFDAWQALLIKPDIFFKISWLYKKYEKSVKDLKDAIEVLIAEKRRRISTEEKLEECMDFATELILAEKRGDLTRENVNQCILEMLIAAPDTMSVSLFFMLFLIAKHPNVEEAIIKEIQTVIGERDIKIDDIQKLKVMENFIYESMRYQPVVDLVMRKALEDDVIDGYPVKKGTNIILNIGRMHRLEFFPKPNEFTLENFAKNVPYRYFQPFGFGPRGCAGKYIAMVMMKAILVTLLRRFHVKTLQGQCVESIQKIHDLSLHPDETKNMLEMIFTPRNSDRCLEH
Chain of Peroxisome proliferator-activated receptor gamma (Homo sapiens) (P37231 whole entry, looked up): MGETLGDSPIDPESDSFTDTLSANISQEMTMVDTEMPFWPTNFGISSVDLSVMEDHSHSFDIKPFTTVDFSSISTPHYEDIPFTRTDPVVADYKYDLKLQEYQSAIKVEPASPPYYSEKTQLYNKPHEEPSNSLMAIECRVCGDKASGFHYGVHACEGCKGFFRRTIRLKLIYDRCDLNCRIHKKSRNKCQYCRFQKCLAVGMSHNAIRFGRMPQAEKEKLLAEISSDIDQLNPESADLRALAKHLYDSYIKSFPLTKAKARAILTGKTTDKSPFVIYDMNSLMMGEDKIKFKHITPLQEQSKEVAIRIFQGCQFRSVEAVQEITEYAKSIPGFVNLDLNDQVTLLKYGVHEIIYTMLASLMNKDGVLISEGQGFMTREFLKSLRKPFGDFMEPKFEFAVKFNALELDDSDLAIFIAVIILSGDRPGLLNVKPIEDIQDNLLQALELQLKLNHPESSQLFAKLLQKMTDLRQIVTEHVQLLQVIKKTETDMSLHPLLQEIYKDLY
Chain of Aryl hydrocarbon receptor (Homo sapiens) (P35869 whole entry, looked up): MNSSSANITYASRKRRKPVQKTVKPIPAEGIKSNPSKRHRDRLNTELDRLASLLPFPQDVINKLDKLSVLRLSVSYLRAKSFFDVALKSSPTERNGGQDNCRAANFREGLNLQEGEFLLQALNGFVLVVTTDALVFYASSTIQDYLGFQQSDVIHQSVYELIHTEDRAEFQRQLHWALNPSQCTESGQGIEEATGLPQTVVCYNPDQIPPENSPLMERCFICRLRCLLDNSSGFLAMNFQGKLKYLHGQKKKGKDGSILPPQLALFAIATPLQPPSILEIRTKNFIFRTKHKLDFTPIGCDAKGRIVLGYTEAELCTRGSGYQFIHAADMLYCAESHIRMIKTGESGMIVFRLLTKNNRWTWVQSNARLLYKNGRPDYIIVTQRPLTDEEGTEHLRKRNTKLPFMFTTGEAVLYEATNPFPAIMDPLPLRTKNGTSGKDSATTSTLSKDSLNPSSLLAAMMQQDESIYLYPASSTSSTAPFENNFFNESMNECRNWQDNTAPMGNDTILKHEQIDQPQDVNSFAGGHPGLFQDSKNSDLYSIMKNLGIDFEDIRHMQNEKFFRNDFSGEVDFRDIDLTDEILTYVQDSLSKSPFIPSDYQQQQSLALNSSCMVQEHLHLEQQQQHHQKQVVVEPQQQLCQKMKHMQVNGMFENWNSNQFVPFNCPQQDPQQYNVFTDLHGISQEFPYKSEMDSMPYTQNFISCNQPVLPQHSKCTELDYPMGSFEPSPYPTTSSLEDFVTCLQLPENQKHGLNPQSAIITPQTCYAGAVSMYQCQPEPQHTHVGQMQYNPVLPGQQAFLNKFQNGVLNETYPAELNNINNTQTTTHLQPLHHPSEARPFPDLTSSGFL
Chain of Estrogen receptor (Homo sapiens) (P03372 whole entry, looked up): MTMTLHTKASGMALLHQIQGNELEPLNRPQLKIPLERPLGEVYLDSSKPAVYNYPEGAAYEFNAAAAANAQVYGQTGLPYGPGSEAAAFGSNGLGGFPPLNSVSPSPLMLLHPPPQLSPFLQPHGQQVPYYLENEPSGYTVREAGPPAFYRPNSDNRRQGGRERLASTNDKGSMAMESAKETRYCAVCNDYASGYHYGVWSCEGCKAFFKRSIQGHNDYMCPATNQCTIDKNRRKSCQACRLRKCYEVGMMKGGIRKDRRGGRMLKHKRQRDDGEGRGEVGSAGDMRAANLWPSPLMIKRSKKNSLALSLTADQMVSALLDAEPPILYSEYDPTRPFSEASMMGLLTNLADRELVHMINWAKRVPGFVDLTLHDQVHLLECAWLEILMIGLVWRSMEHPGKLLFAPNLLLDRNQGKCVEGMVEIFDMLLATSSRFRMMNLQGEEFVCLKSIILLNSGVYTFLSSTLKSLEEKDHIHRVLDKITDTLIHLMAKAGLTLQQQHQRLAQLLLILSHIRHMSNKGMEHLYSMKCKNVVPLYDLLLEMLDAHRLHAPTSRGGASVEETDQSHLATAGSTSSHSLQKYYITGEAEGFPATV

For the compound `N#Cc1cccnc1`, the Potency entry in [1], in test [2], in [3], in test [4], in test [5] and in test [6] was “inactive” throughout. The Potency entry in test [7], in test [8], in [9], in test [10], in test [11] and in test [12] was “inactive” in each case. In addition, the Potency result in test [13], in test [14], in test [15], in test [16], in [17] and in test [18] was “inactive” throughout. Further, the Potency entry in [19] and in [20] was “inactive” throughout.
As for `C=C(C)C#N`, the Potency entry in test [1], in [2], in test [3], in [4], in test [5] and in test [6] was “inactive” in each case. For the same compound, the Potency entry in test [7], in test [8], in [9], in [10], in [11] and in test [12] was “inactive” in each case. Besides, the Potency result in [13], in test [16], in test [17], in test [18], in [19] and in test [20] was “inactive” throughout.
Regarding `C[C@]12CCC(=O)C=C1CC[C@@H]1[C@@H]2CC[C@@]2(C)[C@H]1CC[C@]2(C)O`, the Potency entry was “inactive and 61.4 µM (active)” in [1]; 10.6 µM (active) and 24.5 µM (active) in test [2]; 2.13 µM [inconclusive] (active) and 4.25 µM [inconclusive] (active) and 1.39 µM [inconclusive] (active) in test [6]; 376 nM (active) and 106 nM (active) and 179 nM (active) in test [7]. Further, the Potency entry in [3], in test [4], in [5], in test [8], in [9] and in [10] was “inactive” throughout. Further, the Potency result in [11], in test [12], in test [13], in [14], in test [16] and in test [18] was “inactive” each time. The Potency entry in [19] and in test [20] was “inactive” throughout.
In the case of `CC(C)Nc1nc(Cl)nc(NC(C)C)n1`, the Potency entry in [1], in [2], in test [3], in test [4], in [5] and in test [6] was “inactive” in each case. Besides, the Potency entry in test [7], in test [8], in test [9], in [10], in [11] and in [12] was “inactive” each time. Moreover, the Potency entry in [13], in test [14], in [15], in test [16], in [17] and in [18] was “inactive” in each case. Moreover, the Potency result in test [19] and in test [20] was “inactive” throughout.
With `CCCCOCC1CO1` (centres undefined), the Potency result in [1], in test [2], in test [3], in test [4], in test [5] and in [6] was “inactive” each time. Further, the Potency entry in [7], in test [8], in test [9], in test [10], in test [11] and in test [12] was “inactive” each time. Besides, the Potency result in [13], in test [14], in test [15], in test [16], in test [17] and in test [18] was “inactive” in each case. The Potency result in [19] and in [20] was “inactive” each time.
Turning to `CCC1(c2ccc(N)cc2)CCC(=O)NC1=O` (centres undefined), the Potency entry in test [1], in test [2], in test [3], in [4], in [5] and in test [6] was “inactive” each time. Further, the Potency entry in test [7], in [8], in [9], in test [11], in test [12] and in test [13] was “inactive” in each case. In addition, the Potency result in test [14], in test [15], in test [16], in test [18], in [19] and in [20] was “inactive” throughout.
